# Data reported in article PMC7862700, “An all-to-all approach to the identification of sequence-specific readers for epigenetic DNA modifications on cytosine”.
# Assays:
# Assay in all cases: DAPPL (digital affinity profiling via proximity ligation, sequencing); 10 mM Tris-HCl pH 7.5, 50 mM NaCl, 1 mM DTT, 4% glycerol, room temperature, 30 min; GST-TFs on glutathione beads, 16-mer random dsDNA library, 0.1% formaldehyde crosslink after washing; high values mean tight binding
# FLI1 = molecular target: T1, FLI1 (Homo sapiens, UniProt Q01543 1-452); settings: protein: recombinant; tags: N-terminal GST; dsDNA, one strand shown
# T1 sequence: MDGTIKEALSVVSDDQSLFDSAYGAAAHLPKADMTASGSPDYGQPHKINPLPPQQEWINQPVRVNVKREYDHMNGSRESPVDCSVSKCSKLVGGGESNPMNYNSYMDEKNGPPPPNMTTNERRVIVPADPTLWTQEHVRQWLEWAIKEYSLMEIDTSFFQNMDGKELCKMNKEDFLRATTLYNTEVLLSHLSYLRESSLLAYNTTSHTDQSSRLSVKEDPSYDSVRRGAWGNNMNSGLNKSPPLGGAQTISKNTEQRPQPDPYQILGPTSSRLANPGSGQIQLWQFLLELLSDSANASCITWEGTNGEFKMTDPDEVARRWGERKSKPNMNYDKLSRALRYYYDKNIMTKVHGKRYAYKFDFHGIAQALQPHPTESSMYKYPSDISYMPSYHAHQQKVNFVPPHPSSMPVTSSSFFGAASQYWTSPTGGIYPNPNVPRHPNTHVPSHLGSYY
# How it was run: (§1)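 Human transcription factors fused to GST were expressed in yeast, captured on glutathione beads, given DNA barcodes and pooled with a GST-only negative control. Pools were incubated with 200 nmole of a 16-mer random double-stranded DNA library in Tris/NaCl/DTT/glycerol buffer at room temperature for 30 min. They were then washed, crosslinked with 0.1% formaldehyde, proximity-ligated (BsaI/T4 ligase, 1 h, 37 °C), PCR-amplified and sequenced on an Illumina NextSeq500. Binding signal is each 6-mer's read frequency for a factor divided by its frequency for the GST control.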
# ELK1 = molecular target: T2, ELK1 (Homo sapiens, UniProt P19419 1-428); settings: protein: recombinant; tags: N-terminal GST; dsDNA, one strand shown
# T2 sequence: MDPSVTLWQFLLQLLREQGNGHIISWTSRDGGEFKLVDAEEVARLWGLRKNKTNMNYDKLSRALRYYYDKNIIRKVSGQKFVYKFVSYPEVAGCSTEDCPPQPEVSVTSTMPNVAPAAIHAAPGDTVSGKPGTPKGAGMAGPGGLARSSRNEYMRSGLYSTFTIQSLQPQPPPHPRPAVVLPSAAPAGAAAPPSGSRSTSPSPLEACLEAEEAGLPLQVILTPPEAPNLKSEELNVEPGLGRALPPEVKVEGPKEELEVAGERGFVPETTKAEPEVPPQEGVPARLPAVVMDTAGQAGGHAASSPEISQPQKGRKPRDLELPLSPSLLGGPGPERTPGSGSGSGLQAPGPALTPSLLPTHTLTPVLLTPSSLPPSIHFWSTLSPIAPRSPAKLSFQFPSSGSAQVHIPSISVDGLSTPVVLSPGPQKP
# How it was run: as §1
# GABPA = molecular target: T3, GABPA (Homo sapiens, UniProt Q06546 1-454); settings: protein: recombinant; tags: N-terminal GST; dsDNA, one strand shown
# T3 sequence: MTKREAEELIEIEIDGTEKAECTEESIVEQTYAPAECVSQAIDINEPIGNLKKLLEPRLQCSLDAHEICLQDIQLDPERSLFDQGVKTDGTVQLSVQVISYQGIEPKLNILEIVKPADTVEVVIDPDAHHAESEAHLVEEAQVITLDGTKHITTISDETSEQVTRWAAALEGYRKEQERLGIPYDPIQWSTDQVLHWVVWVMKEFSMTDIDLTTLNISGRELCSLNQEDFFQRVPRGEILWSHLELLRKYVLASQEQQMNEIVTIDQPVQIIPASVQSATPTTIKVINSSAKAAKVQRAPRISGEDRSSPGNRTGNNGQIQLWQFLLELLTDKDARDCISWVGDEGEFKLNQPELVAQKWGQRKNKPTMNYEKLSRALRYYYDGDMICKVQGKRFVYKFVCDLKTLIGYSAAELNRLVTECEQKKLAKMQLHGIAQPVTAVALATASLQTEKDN
# How it was run: as §1
# ERG = molecular target: T4, ERG (Homo sapiens, UniProt P11308 1-479); settings: protein: recombinant; tags: N-terminal GST; dsDNA, one strand shown
# T4 sequence: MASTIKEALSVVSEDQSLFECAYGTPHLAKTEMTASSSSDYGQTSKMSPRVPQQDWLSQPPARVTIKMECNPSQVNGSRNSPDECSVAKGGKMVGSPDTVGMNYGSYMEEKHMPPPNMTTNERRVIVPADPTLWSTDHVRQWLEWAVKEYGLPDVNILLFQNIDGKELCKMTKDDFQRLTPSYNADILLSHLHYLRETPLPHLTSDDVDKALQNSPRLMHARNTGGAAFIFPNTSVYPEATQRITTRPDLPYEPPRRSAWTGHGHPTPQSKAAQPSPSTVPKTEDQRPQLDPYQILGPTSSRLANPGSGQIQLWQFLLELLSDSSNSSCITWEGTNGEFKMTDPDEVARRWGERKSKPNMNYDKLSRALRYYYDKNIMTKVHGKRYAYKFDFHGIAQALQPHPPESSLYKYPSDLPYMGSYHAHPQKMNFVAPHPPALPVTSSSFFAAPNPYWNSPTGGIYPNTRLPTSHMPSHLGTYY
# How it was run: as §1
# ELF1 = ELF1 (Homo sapiens, UniProt P32519 1-619); settings: protein: recombinant; tags: N-terminal GST; dsDNA, one strand shown
# How it was run: as §1
# EHF = molecular target: T5, EHF (Homo sapiens, UniProt Q9NZC4 1-300); settings: protein: recombinant; tags: N-terminal GST; dsDNA, one strand shown
# T5 sequence: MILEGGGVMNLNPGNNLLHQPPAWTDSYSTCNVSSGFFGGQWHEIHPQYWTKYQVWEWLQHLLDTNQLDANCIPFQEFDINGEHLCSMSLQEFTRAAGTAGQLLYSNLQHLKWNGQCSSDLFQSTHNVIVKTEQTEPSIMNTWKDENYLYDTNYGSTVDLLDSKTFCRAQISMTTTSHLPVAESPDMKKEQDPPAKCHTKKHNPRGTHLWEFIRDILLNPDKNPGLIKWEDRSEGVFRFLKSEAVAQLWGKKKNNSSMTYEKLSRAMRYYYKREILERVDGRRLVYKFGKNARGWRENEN
# How it was run: as §1
# SPI1 = SPI1 (Homo sapiens, UniProt P17947 1-270); settings: protein: recombinant; tags: N-terminal GST; dsDNA, one strand shown
# How it was run: as §1
# SPIB = SPIB (Homo sapiens, UniProt Q01892 1-262); settings: protein: recombinant; tags: N-terminal GST; dsDNA, one strand shown
# How it was run: as §1
# ELK3 = molecular target: T6, ELK3 (Homo sapiens, UniProt P41970 1-407); settings: protein: recombinant; tags: N-terminal GST; dsDNA, one strand shown
# T6 sequence: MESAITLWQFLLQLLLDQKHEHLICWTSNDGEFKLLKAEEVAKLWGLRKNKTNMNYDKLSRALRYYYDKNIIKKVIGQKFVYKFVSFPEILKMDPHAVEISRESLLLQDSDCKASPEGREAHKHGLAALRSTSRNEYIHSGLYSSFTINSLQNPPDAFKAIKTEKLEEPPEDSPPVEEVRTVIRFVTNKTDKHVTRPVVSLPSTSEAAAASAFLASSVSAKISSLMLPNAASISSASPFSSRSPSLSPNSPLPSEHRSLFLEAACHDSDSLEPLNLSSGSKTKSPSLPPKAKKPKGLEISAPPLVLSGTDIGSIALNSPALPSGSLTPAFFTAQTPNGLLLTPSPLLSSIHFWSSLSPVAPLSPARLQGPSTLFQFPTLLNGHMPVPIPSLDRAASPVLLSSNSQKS
# How it was run: as §1
# FEV = molecular target: T7, FEV (Homo sapiens, UniProt Q99581 1-238); settings: protein: recombinant; tags: N-terminal GST; dsDNA, one strand shown
# T7 sequence: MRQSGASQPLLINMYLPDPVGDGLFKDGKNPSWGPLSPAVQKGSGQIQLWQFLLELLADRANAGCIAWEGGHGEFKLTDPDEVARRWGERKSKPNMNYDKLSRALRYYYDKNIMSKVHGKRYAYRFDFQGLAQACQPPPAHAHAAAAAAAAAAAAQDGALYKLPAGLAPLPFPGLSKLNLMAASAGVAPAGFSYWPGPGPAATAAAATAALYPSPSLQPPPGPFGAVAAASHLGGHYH
# How it was run: as §1
# ETV5 = ETV5 (Homo sapiens, UniProt P41161 1-510); settings: protein: recombinant; tags: N-terminal GST; dsDNA, one strand shown
# How it was run: as §1
# HSF1 = HSF1 (Homo sapiens, UniProt Q00613 1-529); settings: protein: recombinant; tags: N-terminal GST; chain copies: 3; dsDNA, one strand shown
# How it was run: as §1
# SPIC = molecular target: T8, SPIC (Homo sapiens, UniProt Q8N5J4 1-248); settings: protein: recombinant; tags: N-terminal GST; dsDNA, one strand shown
# T8 sequence: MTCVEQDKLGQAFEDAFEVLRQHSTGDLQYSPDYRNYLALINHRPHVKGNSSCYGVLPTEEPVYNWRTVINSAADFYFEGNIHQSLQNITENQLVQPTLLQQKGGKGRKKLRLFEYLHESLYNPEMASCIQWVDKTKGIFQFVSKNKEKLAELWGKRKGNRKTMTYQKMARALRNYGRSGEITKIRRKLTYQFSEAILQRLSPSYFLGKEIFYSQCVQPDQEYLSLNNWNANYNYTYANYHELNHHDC
# How it was run: as §1
# ELF4 = ELF4 (Homo sapiens, UniProt Q99607 1-663); settings: protein: recombinant; tags: N-terminal GST; dsDNA, one strand shown
# How it was run: as §1
# ELK4 = molecular target: T9, ELK4 (Homo sapiens, UniProt P28324-2 1-405); settings: protein: recombinant; tags: N-terminal GST; dsDNA, one strand shown
# T9 sequence: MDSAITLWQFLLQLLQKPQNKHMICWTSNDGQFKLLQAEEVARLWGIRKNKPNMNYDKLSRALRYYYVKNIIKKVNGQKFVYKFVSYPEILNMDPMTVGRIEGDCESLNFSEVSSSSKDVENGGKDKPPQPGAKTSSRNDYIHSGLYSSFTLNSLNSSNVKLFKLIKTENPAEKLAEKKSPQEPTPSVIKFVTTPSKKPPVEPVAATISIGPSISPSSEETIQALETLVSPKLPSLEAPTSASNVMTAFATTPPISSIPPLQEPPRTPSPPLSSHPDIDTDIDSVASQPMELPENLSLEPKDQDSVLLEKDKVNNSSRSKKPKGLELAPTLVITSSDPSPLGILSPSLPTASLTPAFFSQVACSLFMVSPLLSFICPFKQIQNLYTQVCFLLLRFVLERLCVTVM
# How it was run: as §1
# ETV2 = molecular target: T10, ETV2 (Homo sapiens, UniProt O00321 1-342); settings: protein: recombinant; tags: N-terminal GST; dsDNA, one strand shown
# T10 sequence: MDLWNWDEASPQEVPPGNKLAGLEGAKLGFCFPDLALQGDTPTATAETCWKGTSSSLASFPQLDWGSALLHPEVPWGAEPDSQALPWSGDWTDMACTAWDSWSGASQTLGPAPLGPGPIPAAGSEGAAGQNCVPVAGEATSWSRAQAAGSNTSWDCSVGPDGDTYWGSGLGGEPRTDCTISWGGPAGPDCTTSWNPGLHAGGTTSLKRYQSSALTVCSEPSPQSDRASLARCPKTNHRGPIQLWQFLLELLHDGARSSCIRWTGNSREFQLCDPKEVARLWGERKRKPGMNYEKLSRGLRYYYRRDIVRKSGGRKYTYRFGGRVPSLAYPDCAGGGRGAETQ
# How it was run: as §1
# ELF3 = molecular target: T11, ELF3 (Homo sapiens, UniProt P78545 1-371); settings: protein: recombinant; tags: N-terminal GST; dsDNA, one strand shown
# T11 sequence: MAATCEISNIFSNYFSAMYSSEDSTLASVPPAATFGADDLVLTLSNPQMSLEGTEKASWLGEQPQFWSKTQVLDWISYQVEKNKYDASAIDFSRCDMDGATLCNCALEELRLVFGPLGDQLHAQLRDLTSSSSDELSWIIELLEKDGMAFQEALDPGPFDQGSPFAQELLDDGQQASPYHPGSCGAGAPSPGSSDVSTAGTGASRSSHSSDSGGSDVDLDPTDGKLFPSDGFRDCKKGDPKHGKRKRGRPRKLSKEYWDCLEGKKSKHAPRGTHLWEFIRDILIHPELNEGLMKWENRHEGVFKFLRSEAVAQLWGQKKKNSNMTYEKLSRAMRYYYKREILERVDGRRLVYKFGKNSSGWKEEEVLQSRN
# How it was run: as §1
# CRX = CRX (Homo sapiens, UniProt O43186 1-299); settings: protein: recombinant; tags: N-terminal GST; dsDNA, one strand shown
# How it was run: as §1
# ETV1 = ETV1 (Homo sapiens, UniProt P50549 1-477); settings: protein: recombinant; tags: N-terminal GST; dsDNA, one strand shown
# How it was run: as §1
# CRX, sequence (O43186 whole entry): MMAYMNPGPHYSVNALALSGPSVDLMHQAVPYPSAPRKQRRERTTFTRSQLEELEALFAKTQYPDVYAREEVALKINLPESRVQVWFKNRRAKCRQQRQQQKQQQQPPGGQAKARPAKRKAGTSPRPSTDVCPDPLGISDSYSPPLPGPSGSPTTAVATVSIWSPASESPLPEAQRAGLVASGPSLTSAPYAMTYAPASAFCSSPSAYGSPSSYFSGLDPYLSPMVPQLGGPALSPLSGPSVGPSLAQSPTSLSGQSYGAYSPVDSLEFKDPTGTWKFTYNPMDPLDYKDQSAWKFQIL
# ETV1, sequence (P50549 whole entry): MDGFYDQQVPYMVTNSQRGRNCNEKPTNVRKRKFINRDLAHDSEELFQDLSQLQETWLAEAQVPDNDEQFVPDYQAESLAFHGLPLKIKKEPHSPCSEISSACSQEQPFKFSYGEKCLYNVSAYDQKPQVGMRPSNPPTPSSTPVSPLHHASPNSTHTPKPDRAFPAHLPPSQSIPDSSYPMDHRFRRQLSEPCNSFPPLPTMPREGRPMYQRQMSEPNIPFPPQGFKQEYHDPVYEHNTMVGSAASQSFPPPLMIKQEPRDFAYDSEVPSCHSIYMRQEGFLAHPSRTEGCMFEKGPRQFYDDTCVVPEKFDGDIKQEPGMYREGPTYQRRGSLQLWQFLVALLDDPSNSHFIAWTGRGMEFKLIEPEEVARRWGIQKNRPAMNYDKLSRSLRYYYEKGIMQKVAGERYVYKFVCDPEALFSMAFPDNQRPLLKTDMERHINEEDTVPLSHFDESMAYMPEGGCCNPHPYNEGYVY
# ELF1, sequence (P32519 whole entry): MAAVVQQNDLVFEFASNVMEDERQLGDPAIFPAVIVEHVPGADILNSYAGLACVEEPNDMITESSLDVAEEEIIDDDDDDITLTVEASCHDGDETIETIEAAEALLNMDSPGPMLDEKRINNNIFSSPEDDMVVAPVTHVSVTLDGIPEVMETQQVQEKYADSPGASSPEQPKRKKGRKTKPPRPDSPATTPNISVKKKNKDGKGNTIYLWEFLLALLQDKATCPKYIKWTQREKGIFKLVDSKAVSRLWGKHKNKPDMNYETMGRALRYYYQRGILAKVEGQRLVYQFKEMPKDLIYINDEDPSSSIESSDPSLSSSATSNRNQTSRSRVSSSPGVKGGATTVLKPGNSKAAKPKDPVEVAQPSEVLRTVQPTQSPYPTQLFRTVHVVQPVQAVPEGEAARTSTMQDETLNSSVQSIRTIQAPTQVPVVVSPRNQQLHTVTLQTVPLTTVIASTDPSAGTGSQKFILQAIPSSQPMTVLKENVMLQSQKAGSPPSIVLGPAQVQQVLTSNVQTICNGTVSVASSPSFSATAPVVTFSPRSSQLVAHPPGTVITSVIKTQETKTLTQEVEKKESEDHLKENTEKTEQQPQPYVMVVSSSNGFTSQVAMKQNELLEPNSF
# ETV5, sequence (P41161 whole entry): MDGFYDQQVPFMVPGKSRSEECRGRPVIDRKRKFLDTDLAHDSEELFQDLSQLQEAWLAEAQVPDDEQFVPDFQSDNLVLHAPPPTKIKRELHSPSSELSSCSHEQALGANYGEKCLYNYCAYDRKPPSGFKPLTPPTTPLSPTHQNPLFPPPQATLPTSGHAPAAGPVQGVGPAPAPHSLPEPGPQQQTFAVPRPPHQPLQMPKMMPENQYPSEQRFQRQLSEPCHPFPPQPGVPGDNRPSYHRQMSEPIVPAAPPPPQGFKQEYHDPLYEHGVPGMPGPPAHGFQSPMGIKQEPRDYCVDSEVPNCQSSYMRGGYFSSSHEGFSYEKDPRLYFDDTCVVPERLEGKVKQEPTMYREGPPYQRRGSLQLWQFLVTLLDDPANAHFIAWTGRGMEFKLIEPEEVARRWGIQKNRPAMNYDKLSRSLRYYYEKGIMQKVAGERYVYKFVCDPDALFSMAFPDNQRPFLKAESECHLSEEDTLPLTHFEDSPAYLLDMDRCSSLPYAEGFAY
# HSF1, sequence (Q00613 whole entry): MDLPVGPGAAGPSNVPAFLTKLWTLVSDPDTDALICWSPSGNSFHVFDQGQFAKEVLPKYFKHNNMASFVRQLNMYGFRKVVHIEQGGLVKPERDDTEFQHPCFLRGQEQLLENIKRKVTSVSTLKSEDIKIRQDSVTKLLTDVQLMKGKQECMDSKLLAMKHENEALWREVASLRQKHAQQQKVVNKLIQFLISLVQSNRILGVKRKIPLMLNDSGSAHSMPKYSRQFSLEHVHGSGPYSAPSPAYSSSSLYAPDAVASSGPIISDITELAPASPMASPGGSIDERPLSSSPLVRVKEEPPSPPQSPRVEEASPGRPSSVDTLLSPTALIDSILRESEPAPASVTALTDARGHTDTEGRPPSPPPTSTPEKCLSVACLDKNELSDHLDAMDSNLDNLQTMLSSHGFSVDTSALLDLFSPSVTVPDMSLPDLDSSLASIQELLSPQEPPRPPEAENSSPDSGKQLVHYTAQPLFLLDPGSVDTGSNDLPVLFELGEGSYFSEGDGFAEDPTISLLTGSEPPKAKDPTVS
# ELF4, sequence (Q99607 whole entry): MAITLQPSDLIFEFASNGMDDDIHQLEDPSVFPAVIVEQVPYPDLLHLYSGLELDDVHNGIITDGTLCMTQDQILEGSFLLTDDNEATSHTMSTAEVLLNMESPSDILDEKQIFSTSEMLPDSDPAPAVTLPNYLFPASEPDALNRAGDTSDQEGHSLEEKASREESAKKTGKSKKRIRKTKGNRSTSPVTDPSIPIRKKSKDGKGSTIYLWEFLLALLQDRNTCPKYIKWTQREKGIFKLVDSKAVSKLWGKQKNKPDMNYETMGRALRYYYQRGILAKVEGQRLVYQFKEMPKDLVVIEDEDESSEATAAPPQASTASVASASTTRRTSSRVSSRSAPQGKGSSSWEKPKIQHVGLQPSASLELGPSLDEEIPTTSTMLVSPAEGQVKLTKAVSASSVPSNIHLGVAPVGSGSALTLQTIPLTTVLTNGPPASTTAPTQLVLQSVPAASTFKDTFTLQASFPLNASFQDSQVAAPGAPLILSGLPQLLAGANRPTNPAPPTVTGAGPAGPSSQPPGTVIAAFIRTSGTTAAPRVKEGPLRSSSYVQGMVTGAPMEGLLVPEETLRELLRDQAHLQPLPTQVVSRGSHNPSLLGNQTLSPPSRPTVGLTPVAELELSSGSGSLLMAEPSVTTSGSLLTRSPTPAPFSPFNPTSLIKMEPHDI
# SPIB, sequence (Q01892 whole entry): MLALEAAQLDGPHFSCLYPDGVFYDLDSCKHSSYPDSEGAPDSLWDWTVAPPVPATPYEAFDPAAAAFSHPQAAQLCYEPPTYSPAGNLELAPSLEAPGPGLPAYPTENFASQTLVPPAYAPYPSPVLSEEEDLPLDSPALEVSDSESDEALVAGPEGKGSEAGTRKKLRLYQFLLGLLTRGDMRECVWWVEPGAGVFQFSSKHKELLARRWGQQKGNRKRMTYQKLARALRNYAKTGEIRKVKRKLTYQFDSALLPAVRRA
sequence,measurement,setting,value
GATCCT,binding signal,FLI1,"1.28 fold enrichment (6-mer frequency, TF over GST control)"
same,binding signal,ELK1,"1.2 fold enrichment (6-mer frequency, TF over GST control)"
same,binding signal,GABPA,"1.3 fold enrichment (6-mer frequency, TF over GST control)"
same,binding signal,ERG,"1.38 fold enrichment (6-mer frequency, TF over GST control)"
same,binding signal,ELF1,"1.26 fold enrichment (6-mer frequency, TF over GST control)"
same,binding signal,EHF,"1.28 fold enrichment (6-mer frequency, TF over GST control)"
same,binding signal,SPI1,"1.24 fold enrichment (6-mer frequency, TF over GST control)"
same,binding signal,SPIB,"1.33 fold enrichment (6-mer frequency, TF over GST control)"
same,binding signal,ELK3,"1.31 fold enrichment (6-mer frequency, TF over GST control)"
same,binding signal,FEV,"1.23 fold enrichment (6-mer frequency, TF over GST control)"
same,binding signal,ETV5,"1.27 fold enrichment (6-mer frequency, TF over GST control)"
same,binding signal,HSF1,"1.41 fold enrichment (6-mer frequency, TF over GST control)"
same,binding signal,SPIC,"1.21 fold enrichment (6-mer frequency, TF over GST control)"
same,binding signal,ELF4,"1.35 fold enrichment (6-mer frequency, TF over GST control)"
same,binding signal,ELK4,"1.24 fold enrichment (6-mer frequency, TF over GST control)"
same,binding signal,ETV2,"1.43 fold enrichment (6-mer frequency, TF over GST control)"
same,binding signal,ELF3,"1.03 fold enrichment (6-mer frequency, TF over GST control)"
same,binding signal,CRX,"1.66 fold enrichment (6-mer frequency, TF over GST control)"
same,binding signal,ETV1,"1.34 fold enrichment (6-mer frequency, TF over GST control)"
